Here are results for five compounds from PubChem BioAssay.

Records with an inconclusive call do not appear. Active and inactive are the calls of the source. Cut-off read from the data, not from the text of the source, unless noted: active = percent of DMSO control GFP below about 86%; inactive = the rest, inconclusive results apart.

The nature of assay [1]: yeast TOR pathway RPL19A-GFP modulators, primary screen, cell-based, S. cerevisiae, multiplex flow cytometry (AID 1862).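 Note: lower values mimic rapamycin by blocking the RPL19A rise seen in DMSO cells.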 To be noted: S. cerevisiae RPL19A-GFP strain, flow cytometry fluorescence, 3 h; at 10 µM; stronger effect = lower value.
Assay [2] in a line: modulators of MEP2-GFP levels in yeast, primary screen, S. cerevisiae, multiplex flow cytometry (AID 1867;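 active = GFP response, as percent of the DMSO control, above the screen-wide mean plus 3 SD, about 139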;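 note: median GFP channel fluorescence of barcode-gated MEP2-GFP cells measured by flow cytometry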). The note with it: S. cerevisiae MEP2-GFP strain, 3 h, at 10 µM, stronger effect = higher value, 100% means same as DMSO wells. (In general: A flow cytometer gives signals particle by particle.)
Assay [3] can be described thus: modulators of CIT2-GFP expression in yeast, primary screen, S. cerevisiae, GFP fusion, multiplex flow cytometry (AID 1870;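 active = percent response above a set limit, the screen-wide mean plus 3 SD, cut at about 130% in these data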;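 note: barcoded CIT2-GFP strain pooled with four other GFP strains with rapamycin as positive control; median GFP fluorescence per well over plate mean of DMSO wells so 100% = DMSO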). To be noted: 3 h, at 10 µM, stronger effect = higher value.
Assay [4] is described as follows: modulators of LAP4-GFP expression in yeast, primary screen, S. cerevisiae, multiplex flow cytometry (AID 1873;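 active = GFP signal, as percent of the solvent control, above the screen mean plus 3 SD, about 149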). The note with it: 3 h, at 10 µM, stronger effect = higher value.
A short description of assay [5]: modulators of AGP1-GFP expression in yeast TOR pathway, primary screen, cell-based, multiplex flow cytometry, S. cerevisiae (AID 1887;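 active = GFP signal above the screen-wide mean plus 3 SD, that is over about 124.5% of the solvent control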;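 note: AGP1-GFP fusion strain of S. cerevisiae within a five-strain barcoded multiplex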). The note with it: 3 h, at 10 µM, stronger effect = higher value.
Assay [6] in a line: inhibitors of CD8+ T cell-vesicle binding, pilot screen, LFA-1/ICAM-1 modulator project, MLPCN validation set, flow cytometry (AID 2523;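 active = response below a set limit, under 55% cells CD8-positive and vesicle-bound, and CD8 cells' 90th-percentile brightness under 279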;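 for vesicle binding response: mean PE anti-B7-1 fluorescence of CD8+ cells relative to row control; 100% = QL9-loaded vesicles with DMSO vehicle in the same plate row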). The note with it: 2C mouse CD8+ T cells, at 7 µM, stronger effect = lower value; double positive events: measured here: CD8+/vesicle+ event percentage.
Assay [7] addresses Integrin beta-1 (Homo sapiens) + Integrin alpha-4 (Homo sapiens) (UniProt P13612+P05556). The assay can be described thus: inhibition of HUTS-21 binding to VLA-4, pilot screen, VLA-4 allosteric modulator project, U937 cells, HUTS-21 mAb, flow cytometry, validation set (AID 2674;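 active = inhibition above 50%, about 3 SD of the validation set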;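 note: antibody binding induced by the VLA-4 ligand LDV present at three times its Kd; 0% = LDV ligand with antibody and no compound and 100% = antibody without LDV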). The note with it: HUTS-21 LIBS mAb binding, at 6.7 µM, stronger effect = higher value, binding induced by LDV ligand.

Assay [8] can be described thus: superoxide lowering in aged yeast cells, pilot screen, validation compound set (AID 2706;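 active = superoxide response below 65% of plate, a cut near 3 SD across the whole screen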;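 note: yeast exposed to compound for one week at 30 degrees C before staining; 100% = mean of all compound wells on the same plate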). The note with it: S. cerevisiae aging, superoxide DHE fluorescence; at 10 µM; stronger effect = lower value.
Assay [9] concerns the target Beta-adrenergic receptor kinase 1 (Homo sapiens) (UniProt P25098). The assay can be described thus: GRK2 binders displacing RNA aptamer, biochemical, validation, human GRK2, bead flow cytometry (AID 488806;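 active = aptamer binding inhibition above 30%, about 3 SD of noise from non-fluorescent compounds; inactive = inhibition at or below 30%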). To be noted: bead-bound GRK2, FAM-aptamer displacement, at 10 µM, stronger effect = higher value.
For assay [10], the target named is Beta-2 adrenergic receptor (Homo sapiens) (UniProt P07550). The assay can be described thus: beta2AR agonists driving receptor internalization, pilot screen, cell-based, FAP fluorogen, flow cytometry, validation set (AID 504459;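 active = percent response above 42, roughly 3 SD of non-fluorescent test compounds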;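 note: agonist-driven loss of surface beta2AR via internalization measured by FAP dye flow cytometry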). To be noted: Am2.2-beta2AR cells, FAP surface receptor flow cytometry; at 10 µM; stronger effect = higher value.
For assay [11], the target named is AP-2 complex subunit beta (Homo sapiens) (UniProt P63010). The assay can be described thus: inhibitors of arrestin peptide binding to AP2, pilot screen, biochemical, validation set, GST-AP2 beads, flow cytometry (AID 504541;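 active = inhibition above 54%, about 3 SD of non-fluorescent compounds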;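 note: AP2 carries R879A mutation and is captured from E. coli lysate; bead-bound FITC arrestin peptide fluorescence measuring arrestin peptide binding to AP2; 0% = DMSO wells and 100% = excess unlabeled arrestin peptide control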). To be noted: FITC arrestin peptide, at 10 µM, stronger effect = higher value, AP2 beta2 appendage fragment, R879A mutant.
The nature of assay [12]: yeast V-ATPase proton transport modulators, S. cerevisiae, pHLuorin, HTS validation (AID 504600; in the data active = response above about 15%;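 note: plate controls were DMSO for no effect and reference compound for full effect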). To be noted: S. cerevisiae pHLuorin cytosolic pH, at 10 µM, stronger effect = higher value.
Assay [13] deals with anti-desmoglein-3 scFv antibody binding to human DSG3. The assay can be described thus: inhibitors of anti-DSG3 scFv binding to DSG3, pilot screen, biochemical, validation compound set, bead-based, flow cytometry (AID 588368;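 active = binding below the plate cutoff, the plate median minus 3 SD, with a reading above zero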;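 note: signal is the median channel fluorescence of bead-bound GFP antibody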). To be noted: Protein G beads, DSG3-Fc, scFv-GFP binding, at 10 µM, stronger effect = lower value.
Assay [14] is described as follows: inhibitors of fungal efflux pumps CDR1, CDR2, MDR1, pilot screen, validation compound set, multiplex, phenotypic (AID 588506;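 active = efflux inhibition above 0.42, the validation set average plus 4 SD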;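 note: Nile Red retained in cells so higher fluorescence means more efflux inhibition; 0 = negative control wells and 1 = enniatin B 25 µM full block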). To be noted: S. cerevisiae pump-expressing triplex, Nile Red efflux flow cytometry; at 10 µM; stronger effect = higher value; the pumps come from Candida albicans.
For assay [15], the target named is ATP-binding cassette sub-family B member 6 (Homo sapiens) (UniProt Q9NP58). The assay can be described thus: ABCB6 transporter inhibitors, pilot screen, K562-ABCB6 cells, flow cytometry, validation set (AID 588550;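 active = inhibition above the screen-wide mean plus 3 SD, about 51%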;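 note: 0% = DMSO wells and 100% = benzethonium chloride 70 µM positive control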). The note with it: K562-ABCB6 porphyrin accumulation, 1 h, at 10 µM, stronger effect = higher value.
The nature of assay [16]: promoters of myeloid differentiation in arrested cells, primary screen, cell-based, GFP/MAC1 double positive, flow cytometry, validation set (AID 588685;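 active = differentiation response of at least 50%, scaled between solvent and reference control, from cells with both markers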;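 note: compound exposure lasts four days before antibody staining and flow analysis; 0% = DMSO wells and 100% = 5 µM fulvestrant positive control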). To be noted: ER-HoxA9 marrow cells, stronger effect = higher value, normalized: vehicle 0, fulvestrant 100.

Chain of Integrin beta-1 (Homo sapiens) + Integrin alpha-4 (Homo sapiens) (P05556 whole entry, looked up): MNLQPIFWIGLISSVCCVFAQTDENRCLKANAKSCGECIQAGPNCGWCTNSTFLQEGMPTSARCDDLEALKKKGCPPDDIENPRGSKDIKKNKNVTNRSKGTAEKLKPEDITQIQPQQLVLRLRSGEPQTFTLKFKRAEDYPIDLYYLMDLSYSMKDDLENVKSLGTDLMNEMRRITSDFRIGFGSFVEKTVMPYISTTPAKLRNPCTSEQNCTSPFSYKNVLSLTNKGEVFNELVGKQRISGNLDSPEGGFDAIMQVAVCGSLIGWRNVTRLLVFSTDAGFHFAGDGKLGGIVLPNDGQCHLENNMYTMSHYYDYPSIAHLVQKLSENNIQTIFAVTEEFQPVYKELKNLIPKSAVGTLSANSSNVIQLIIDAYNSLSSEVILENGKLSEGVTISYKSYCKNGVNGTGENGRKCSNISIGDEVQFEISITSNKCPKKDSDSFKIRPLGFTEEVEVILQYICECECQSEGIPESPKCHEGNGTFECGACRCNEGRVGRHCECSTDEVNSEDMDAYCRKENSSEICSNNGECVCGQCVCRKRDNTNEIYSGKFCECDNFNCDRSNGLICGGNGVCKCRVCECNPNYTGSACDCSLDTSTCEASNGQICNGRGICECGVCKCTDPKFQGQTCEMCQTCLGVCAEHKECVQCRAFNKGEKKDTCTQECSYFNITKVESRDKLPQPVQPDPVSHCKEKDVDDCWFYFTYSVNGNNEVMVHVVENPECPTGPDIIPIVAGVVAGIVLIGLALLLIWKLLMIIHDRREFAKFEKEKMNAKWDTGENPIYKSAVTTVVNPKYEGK
Chain of Integrin beta-1 (Homo sapiens) + Integrin alpha-4 (Homo sapiens) (P13612 whole entry, looked up): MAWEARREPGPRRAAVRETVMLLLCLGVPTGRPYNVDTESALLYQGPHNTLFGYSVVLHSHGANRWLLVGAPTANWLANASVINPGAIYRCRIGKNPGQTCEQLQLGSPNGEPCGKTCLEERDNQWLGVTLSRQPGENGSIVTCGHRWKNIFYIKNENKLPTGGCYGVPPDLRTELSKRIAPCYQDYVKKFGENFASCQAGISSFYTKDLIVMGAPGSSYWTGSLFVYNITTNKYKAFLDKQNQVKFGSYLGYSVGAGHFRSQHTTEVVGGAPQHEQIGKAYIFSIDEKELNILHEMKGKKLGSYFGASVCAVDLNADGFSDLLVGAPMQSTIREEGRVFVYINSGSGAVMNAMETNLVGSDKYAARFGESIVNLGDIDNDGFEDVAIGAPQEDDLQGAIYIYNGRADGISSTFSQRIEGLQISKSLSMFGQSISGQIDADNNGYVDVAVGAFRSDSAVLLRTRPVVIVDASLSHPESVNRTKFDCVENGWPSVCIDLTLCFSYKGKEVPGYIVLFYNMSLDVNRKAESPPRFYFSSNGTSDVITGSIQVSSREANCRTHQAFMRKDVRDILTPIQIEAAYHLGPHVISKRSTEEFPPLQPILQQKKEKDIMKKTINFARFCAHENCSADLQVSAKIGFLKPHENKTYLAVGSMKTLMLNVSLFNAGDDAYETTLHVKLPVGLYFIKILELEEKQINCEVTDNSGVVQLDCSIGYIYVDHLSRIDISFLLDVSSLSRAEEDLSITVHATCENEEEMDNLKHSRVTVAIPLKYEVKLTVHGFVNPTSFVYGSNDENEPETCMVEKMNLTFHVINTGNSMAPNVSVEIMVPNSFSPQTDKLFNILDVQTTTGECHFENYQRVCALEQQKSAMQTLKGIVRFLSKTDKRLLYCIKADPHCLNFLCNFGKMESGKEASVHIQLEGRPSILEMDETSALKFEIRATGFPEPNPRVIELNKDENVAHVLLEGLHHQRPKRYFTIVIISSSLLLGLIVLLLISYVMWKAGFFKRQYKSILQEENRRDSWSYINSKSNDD
Chain of Beta-adrenergic receptor kinase 1 (Homo sapiens) (P25098 whole entry, looked up): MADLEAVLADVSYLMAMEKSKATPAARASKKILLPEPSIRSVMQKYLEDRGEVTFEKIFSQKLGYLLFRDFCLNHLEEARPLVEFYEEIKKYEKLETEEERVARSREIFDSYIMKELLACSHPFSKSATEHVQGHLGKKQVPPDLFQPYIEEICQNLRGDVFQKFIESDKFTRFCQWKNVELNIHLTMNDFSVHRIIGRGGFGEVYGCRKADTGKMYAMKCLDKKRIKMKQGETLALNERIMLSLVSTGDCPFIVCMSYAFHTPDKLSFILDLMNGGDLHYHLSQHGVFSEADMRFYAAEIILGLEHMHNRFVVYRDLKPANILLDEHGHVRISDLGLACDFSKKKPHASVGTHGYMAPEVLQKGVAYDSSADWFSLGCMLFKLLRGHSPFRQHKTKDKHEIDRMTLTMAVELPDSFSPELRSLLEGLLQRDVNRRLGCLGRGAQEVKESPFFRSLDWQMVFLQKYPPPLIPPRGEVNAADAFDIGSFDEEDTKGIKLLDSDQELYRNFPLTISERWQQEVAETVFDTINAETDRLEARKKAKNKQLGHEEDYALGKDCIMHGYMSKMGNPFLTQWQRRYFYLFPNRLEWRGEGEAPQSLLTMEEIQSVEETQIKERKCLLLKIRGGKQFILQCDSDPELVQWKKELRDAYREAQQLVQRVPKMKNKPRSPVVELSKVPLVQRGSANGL
Chain of ATP-binding cassette sub-family B member 6 (Homo sapiens) (Q9NP58 whole entry, looked up): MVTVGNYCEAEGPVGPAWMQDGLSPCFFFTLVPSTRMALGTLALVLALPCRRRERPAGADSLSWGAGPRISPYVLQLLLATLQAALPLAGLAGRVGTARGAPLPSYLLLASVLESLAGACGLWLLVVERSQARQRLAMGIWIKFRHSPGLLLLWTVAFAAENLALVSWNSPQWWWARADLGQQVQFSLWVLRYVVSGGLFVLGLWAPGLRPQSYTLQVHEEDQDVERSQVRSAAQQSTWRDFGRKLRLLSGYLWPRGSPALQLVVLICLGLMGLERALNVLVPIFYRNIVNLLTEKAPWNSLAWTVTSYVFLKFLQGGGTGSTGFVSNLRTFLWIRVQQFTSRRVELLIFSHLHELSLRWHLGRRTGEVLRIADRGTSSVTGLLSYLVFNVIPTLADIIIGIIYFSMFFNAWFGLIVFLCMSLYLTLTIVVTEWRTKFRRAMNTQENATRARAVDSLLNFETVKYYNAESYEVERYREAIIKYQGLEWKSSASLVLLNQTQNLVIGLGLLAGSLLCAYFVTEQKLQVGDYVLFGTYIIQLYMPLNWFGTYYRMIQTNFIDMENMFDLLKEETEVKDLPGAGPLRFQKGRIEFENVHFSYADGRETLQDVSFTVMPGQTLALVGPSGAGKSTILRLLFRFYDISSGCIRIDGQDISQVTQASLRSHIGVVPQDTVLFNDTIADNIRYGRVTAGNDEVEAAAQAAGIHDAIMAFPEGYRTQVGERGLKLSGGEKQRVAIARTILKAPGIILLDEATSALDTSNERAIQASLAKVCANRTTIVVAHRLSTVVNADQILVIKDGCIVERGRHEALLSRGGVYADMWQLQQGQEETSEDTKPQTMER
Chain of AP-2 complex subunit beta (Homo sapiens) (P63010 whole entry, looked up, the tested form may be a part, one chain of several): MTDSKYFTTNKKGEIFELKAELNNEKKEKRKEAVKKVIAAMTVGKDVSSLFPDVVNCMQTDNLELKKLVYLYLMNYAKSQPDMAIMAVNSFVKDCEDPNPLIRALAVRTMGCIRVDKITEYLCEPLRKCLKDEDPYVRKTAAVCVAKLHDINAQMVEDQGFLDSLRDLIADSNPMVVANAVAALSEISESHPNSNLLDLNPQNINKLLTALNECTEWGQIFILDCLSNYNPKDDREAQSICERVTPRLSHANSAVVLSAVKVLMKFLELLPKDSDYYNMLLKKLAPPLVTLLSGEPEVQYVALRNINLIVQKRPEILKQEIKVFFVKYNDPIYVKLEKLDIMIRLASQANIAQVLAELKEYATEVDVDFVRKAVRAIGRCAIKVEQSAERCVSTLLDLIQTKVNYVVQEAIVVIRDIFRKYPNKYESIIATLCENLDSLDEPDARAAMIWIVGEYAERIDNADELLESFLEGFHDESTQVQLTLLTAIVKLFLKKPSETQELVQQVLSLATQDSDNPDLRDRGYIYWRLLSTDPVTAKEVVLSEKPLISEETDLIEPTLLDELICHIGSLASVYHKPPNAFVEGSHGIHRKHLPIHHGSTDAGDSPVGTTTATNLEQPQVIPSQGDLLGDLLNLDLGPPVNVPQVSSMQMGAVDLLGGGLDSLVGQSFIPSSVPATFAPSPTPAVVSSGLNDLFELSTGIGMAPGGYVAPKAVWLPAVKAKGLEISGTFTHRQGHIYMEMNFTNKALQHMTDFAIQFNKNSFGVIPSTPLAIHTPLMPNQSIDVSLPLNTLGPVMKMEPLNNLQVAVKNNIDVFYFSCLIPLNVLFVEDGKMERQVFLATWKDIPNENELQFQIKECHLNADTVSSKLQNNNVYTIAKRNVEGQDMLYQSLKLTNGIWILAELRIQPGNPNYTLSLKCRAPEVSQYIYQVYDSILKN
Chain of Beta-2 adrenergic receptor (Homo sapiens) (P07550 whole entry, looked up): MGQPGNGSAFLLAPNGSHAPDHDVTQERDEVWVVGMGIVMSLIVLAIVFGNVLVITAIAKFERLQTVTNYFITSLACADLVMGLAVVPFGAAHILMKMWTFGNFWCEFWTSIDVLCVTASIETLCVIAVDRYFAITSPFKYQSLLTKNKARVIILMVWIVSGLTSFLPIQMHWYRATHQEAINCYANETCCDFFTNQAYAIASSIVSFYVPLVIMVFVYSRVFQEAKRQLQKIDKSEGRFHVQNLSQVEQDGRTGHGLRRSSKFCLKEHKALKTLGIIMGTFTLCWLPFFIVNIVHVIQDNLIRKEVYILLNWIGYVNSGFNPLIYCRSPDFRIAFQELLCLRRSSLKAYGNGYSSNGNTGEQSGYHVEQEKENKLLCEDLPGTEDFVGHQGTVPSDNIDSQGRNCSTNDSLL

On to `Nc1nnc(CSCc2ccc(Cl)cc2Cl)s1`, for which the percent of DMSO control GFP in assay [1] is 101% (inactive). For the same compound, the GFP response vs DMSO in assay [2] was 98.7% (inactive); in assay [4], 105% (inactive). Besides, the percent response of DMSO control in assay [3] is 105% (inactive). Moreover, the GFP response, % of DMSO in [5] is 105% (inactive). In addition, in assay [6], the double positive events was determined as 58.8%. In assay [6], the vesicle binding response is 162% (inactive). The inhibition – broadly, the change of the read-out against control, counted positive when it falls – is -11.8% (inactive) in assay [7], 5.12% (inactive) in [11] and 0% (inactive) in assay [15]. Besides, in [8], the superoxide response (% of plate) is 95.2% (inactive). Moreover, the aptamer binding inhibition in assay [9] is -1% (inactive). Besides, the response in [10] was -6.41% (inactive); in assay [12], 3.83% (inactive). Further, the binding (% of control) in assay [13] is 112% (inactive). In [14], the efflux inhibition (fraction of control) is 0.47 (active). Besides, in assay [16], the differentiation response is 10.1% (inactive).
As for `C=C1C2(C(=O)Nc3ccc(SC(F)F)cc3)CCC(C2)C1(C)C` (stereo not given), the percent of DMSO control GFP in assay [1] was 103% (inactive). In addition, the values for the GFP response vs DMSO in assay [2] and in [4] were 99.3% (inactive) and 96% (inactive), respectively. Further, the percent response of DMSO control in assay [3] is 105% (inactive). The GFP response, % of DMSO in assay [5] was 100% (inactive). The compound further had a double positive events in [6] of 66.3%. Also, the vesicle binding response in [6] was 1190% (inactive). In addition, the inhibition was 1.62% (inactive) in assay [7], -6.22% (inactive) in assay [11] and 7% (inactive) in [15]. In addition, in [8], the superoxide response (% of plate) was 82.1% (inactive). Further, the aptamer binding inhibition in [9] was 1% (inactive). Moreover, the response in assay [10] was -6.87% (inactive); in [12] it was 1.62% (inactive). For the same compound, the binding (% of control) in assay [13] is 101% (inactive). Further, the efflux inhibition (fraction of control) in [14] was -0.29 (inactive). In assay [16], the differentiation response is 2.2% (inactive).
In the case of `Cn1c(=O)[nH]c2nnc(-c3ccc(Cl)c(Cl)c3)nc2c1=O`, in assay [1], the percent of DMSO control GFP was 103% (inactive). The values for the GFP response vs DMSO in assay [2] and in [4] were 102% (inactive) and 98% (inactive), respectively. The percent response of DMSO control in [3] is 105% (inactive). Further, in assay [5], the GFP response, % of DMSO was 104% (inactive). In addition, the double positive events in [6] turned out to be 61.9%. Moreover, the vesicle binding response in assay [6] was 133% (inactive). Moreover, the inhibition in assay [7] was 2.93% (inactive); in assay [11] it was 5.98% (inactive); in [15], -7% (inactive). For the same compound, the superoxide response (% of plate) in assay [8] is 73.3% (inactive). The aptamer binding inhibition in assay [9] was 9% (inactive). Further, the response in assay [10] is 9.11% (inactive); in assay [12] it was 0.72% (inactive). Besides, the binding (% of control) in assay [13] is 101% (inactive). The efflux inhibition (fraction of control) in assay [14] was -0.21 (inactive). In assay [16], the differentiation response is -13.3% (inactive).
In the case of `COc1ccc(/C=C\c2nc(=O)c3ccccc3o2)cc1`, in assay [1], the percent of DMSO control GFP was 111% (inactive). In addition, the GFP response vs DMSO is 100% (inactive) in [2] and 81.5% (inactive) in assay [4]. In assay [3], the percent response of DMSO control is 101% (inactive). For the same compound, in [5], the GFP response, % of DMSO was 96.7% (inactive). In assay [6], this compound had a double positive events of 64.1%. Also, the vesicle binding response in assay [6] was 360% (inactive). The inhibition was 6.81% (inactive) in assay [7], 0.71% (inactive) in assay [11] and 3% (inactive) in [15]. Also, the superoxide response (% of plate) in [8] was 108% (inactive). The aptamer binding inhibition in assay [9] is 5% (inactive). Moreover, the figures for the response in [10] and in assay [12] were 2.1% (inactive) and 8.52% (inactive), respectively. In addition, in [13], the binding (% of control) is 98% (inactive). In [14], the efflux inhibition (fraction of control) was -0.01 (inactive). The differentiation response in assay [16] is 6.11% (inactive).
For `COc1ccc(CN2CCCCC2C(=O)Nc2ccc(OC)c(OCC(C)C)c2)cc1OC` (stereo not given), the percent of DMSO control GFP in assay [1] is 100% (inactive). Also, the GFP response vs DMSO in assay [2] was 103% (inactive); in assay [4] it was 90.7% (inactive). Also, the percent response of DMSO control in assay [3] was 101% (inactive). Also, the GFP response, % of DMSO in assay [5] was 104% (inactive). This compound also yielded a double positive events in [6] of 54.3%. In addition, the vesicle binding response in assay [6] is 29% (active). Moreover, the inhibition was -0.45% (inactive) in assay [7], 18.5% (inactive) in assay [11] and 4% (inactive) in [15]. Moreover, the superoxide response (% of plate) in assay [8] was 95% (inactive). Moreover, the aptamer binding inhibition in assay [9] is 2% (inactive). The values for the response in [10] and in [12] were -10.2% (inactive) and -0.65% (inactive), respectively. Besides, in assay [13], the binding (% of control) was 95.9% (inactive). Moreover, the efflux inhibition (fraction of control) in [14] was -0.35 (inactive). The differentiation response in assay [16] was 2.2% (inactive).
